MOR-DOR inv ag: mu-delta opioid heterodimer inverse agonism. P35372+P41143. cell-based MOR-DOR heterodimer luminescence. inhibition, % at 9.3 µM. actives 0.21% (n = 340,000). AID 504357; in the data active = inhibition above about 22%, passing the limit was not always enough;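 note: 0% = cells with DMSO and 100% = wells without cells with DMSO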
Target sequence (P35372 whole entry, looked up): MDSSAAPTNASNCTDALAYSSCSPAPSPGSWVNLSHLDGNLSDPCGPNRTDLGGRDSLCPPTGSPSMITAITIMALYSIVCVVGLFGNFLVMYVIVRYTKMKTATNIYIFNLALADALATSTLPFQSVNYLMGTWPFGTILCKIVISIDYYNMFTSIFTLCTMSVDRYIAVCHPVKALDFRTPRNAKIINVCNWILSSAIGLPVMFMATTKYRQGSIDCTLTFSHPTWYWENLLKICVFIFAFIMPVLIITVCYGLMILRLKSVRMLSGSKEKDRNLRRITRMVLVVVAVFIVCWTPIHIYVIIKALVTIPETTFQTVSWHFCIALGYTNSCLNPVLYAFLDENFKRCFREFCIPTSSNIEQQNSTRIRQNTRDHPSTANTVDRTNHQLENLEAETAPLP
Target sequence (P41143 whole entry, looked up): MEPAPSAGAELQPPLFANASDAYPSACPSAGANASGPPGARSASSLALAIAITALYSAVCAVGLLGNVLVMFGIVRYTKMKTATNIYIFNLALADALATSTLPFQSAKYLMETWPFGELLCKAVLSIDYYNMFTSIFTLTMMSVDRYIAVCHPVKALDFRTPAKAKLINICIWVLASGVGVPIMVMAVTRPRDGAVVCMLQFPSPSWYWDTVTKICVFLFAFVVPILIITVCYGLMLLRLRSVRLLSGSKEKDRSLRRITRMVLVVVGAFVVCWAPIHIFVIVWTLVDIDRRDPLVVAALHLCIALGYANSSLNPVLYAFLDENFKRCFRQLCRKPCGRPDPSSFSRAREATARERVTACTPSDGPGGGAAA
MOR-DOR ag: OPRM1-OPRD1 heterodimerization agonism. activation, % at 9.3 µM. actives 0.3% (n = 340,000). cells, luminescence; in the data active = activation above about 18%;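 note: 0% = vehicle-treated cells and 100% = reference agonist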
HTR5A ag ctr: activates human HTR5A in OPRM1-OPRD1 agonist counter-screen; P47898; HTR5A agonist assay, luminescence, cell-based; activation, % at 9.3 µM; actives 0.61% (n = 340,000); in the data active = activation mostly above about 9.5%, no sharp cut-off; inactive = mostly below about 7.6%;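 note: 0% = cells with vehicle only and 100% = reference agonist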
HTR5A inv ctr: HTR5A inverse agonism, opioid heterodimer counter-screen | P47898 | HTR5A cell line, luminescence | inhibition, % at 9.3 µM | actives 0.083% (n = 340,000) | AID 504634; in the data active = inhibition mostly above about 23%, no sharp cut-off; inactive = mostly below about 18%;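 note: 0% = cells with DMSO and 100% = no-cell wells with DMSO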
* hit, by the source's call; i = inactive. A selection: hits, their analogues and other compounds. The true share with any hit is near 1.1%.

SMILES	MOR-DOR inv ag	MOR-DOR ag	HTR5A ag ctr	HTR5A inv ctr
CC1Cc2ccccc2N1C(=O)CCS(=O)(=O)c1ccc2c(c1)NC(=O)CS2 (stereo not given)	10.7	-2.2	0.1	13.0
COc1ccc(CN2CCNC(=O)C2CC(=O)NCCc2c[nH]c3ccccc23)c(OC)c1 (stereo not given)	10.4	-2.0	-1.4	3.5
CSc1ccccc1NC(=O)COC(=O)CCC(=O)c1ccc(F)cc1	3.9	-0.8	8.4*	-32.7
CCn1c(SCC(=O)Nc2sccc2C(N)=O)nnc1C1CC1	4.2	-1.0	12.8*	-31.5
COC(=O)c1c(NC2=NS(=O)(=O)c3ccccc32)sc2c1CCC(C(C)(C)C)C2 (stereo not given)	8.7	-1.7	-2.8	8.3
CCN(CC)c1ccc(/C=N/N2CCN(Cc3ccc(Cl)cc3)CC2)c(O)c1	12.9	-2.5	12.6*	-39.5
O=C(NCCS(=O)(=O)NCc1ccccn1)c1ccccc1	18.3	-3.3	-0.8	2.0
CC(NC(=O)C(=O)N/N=C\c1cccc([N+](=O)[O-])c1)c1ccccc1 (stereo not given)	-10.7	2.0	-1.4	3.5
O=C(NC1CCCN(CCc2ccccc2)C1)c1c[nH]c2ccccc12 (stereo not given)	8.9	-1.8	2.2	-7.5
Cc1ccc(-c2nc(CNC(=O)c3ccco3)cs2)cc1	5.6	-1.1	8.5	-18.8
Cc1onc(-c2ccccc2)c1-c1nnc(CN2CCN(S(=O)(=O)c3ccccc3)CC2)o1	2.5	-0.6	-3.4	-11.2
COc1cccc(CN(C)C(=O)c2cccc(NC(=O)CC3SC(N4CCCCC4)=NC3=O)c2)c1OC (stereo not given)	9.6	-2.5	2.7	5.7
CN(C)CCCN(C(=O)c1ccc(S(=O)(=O)N(C)C)cc1)c1nc2cc3c(cc2s1)OCO3	17.5	-3.4	1.8	-4.6
Cc1ccc(C)c(S(=O)(=O)N2CCCOC2CNC(=O)C(=O)NCCC2=CCCCC2)c1 (stereo not given)	9.5	-1.8	-2.3	2.6
Cc1ccc(CNC(=O)COC(=O)c2cccc(S(=O)(=O)N3CCCCC3)c2)cc1	-12.7	3.1	-7.6	18.7
Cc1ccc(OCC(=O)NNC(=S)NC(=O)C(C)(C)C)c(Br)c1	26.5	-5.3	0.7	-2.1
C=C(C)Cn1c(SCC)nc2ccccc2c1=O	-33.4	5.8	11.6*	6.6
Cc1cc(C)c(C)c(S(=O)(=O)N2CCN(C(=O)CNC(=O)c3ccco3)CC2)c1C	-4.0	1.0	13.7*	0.1
CCc1ccccc1NS(=O)(=O)c1ccc(OC)c2ncccc12	-20.6	4.0	9.2*	-34.6
O=C(CCl)N(c1ccccc1)c1c[nH]c2ccccc12	-194.8	38.9*	40.0*	-103.1
COc1cccc(CN2CC(C(=O)NCCc3ccc(C)s3)CCC2=O)c1 (stereo not given)	0.6	-0.1	2.9	13.0
COc1cc(C(=O)NC(=S)Nc2cccc3nc(C)ccc23)cc(OC)c1OC	-134.6	26.5*	30.0*	-58.6
O=C(Cc1ccc(-c2ccccc2)cc1)OCC(=O)N1CCCC1=O	1.6	-0.3	-0.9	-13.7
CCOc1ccc(NC(=O)Cn2nnc(C(=O)NCc3ccc4c(c3)OCO4)c2N)cc1	-45.1	8.8	13.3*	-28.3
COc1cccc(C(=O)N2CCN(C3CCN(Cc4ccccc4)CC3)CC2)c1OC	9.6	-1.8	1.1	-12.9
SMILES	MOR-DOR inv ag	MOR-DOR ag	HTR5A ag ctr	HTR5A inv ctr
Cn1nnc(NC(=S)NC(=O)c2ccco2)n1	24.0	-5.4	-6.1	20.0
CC(=O)Nc1ccc(NC(=O)C(OC(=O)c2ccccc2)C(OC(=O)c2ccccc2)C(=O)O)cc1 (stereo not given)	-3.1	0.6	-5.0	28.4
O=C(CCNC(=O)C1CCN(S(=O)(=O)c2ccc(F)cc2)CC1)Nc1nccs1	9.2	-1.8	10.2*	-14.7
O=C(COc1ccc2oc(-c3ccccc3)cc(=O)c2c1)Nc1ccccc1	2.8	-0.4	12.2*	-17.5
Cc1noc(C)c1CSc1nnc(-c2cccnc2)n1C1CCCCC1C (stereo not given)	13.0	-2.1	4.9	-1.5
COc1ccccc1CN=C1NC(=O)C(CC(=O)Nc2ccc(C(C)=O)cc2)S1 (stereo not given)	-2.2	0.4	13.2*	8.0
Cc1cc(C)n(C(=O)/C(C#N)=N/Nc2cc(Cl)cc(Cl)c2)n1	-30.0	5.7	10.5*	9.0
COc1ccccc1NS(=O)(=O)c1ccc(OC)c(OC)c1	6.7	-1.1	10.2*	10.3
CCCC(=O)C1=C(O)C(C(=O)OC)C(C)(C)CC1=Nc1ccccc1 (stereo not given)	5.3	-1.3	-3.8	9.6
C=C(C)Cn1c(CCNC(=O)C(C)(C)C)nc2ccccc21	4.8	-0.8	10.4*	-4.0
COc1cccc(N(C(=O)CCl)C(C(=O)NCCc2ccccc2)c2cccs2)c1 (stereo not given)	-361.9	68.4*	60.7*	-74.6
CCN1CCCC1CNCc1cc(OC)c(OC)c(OC)c1 (stereo not given)	-1.2	0.2	7.0	-53.3
COc1ccc(N(C(=O)CCl)C(C(=O)NCCc2ccccc2)c2cccs2)cc1Cl (stereo not given)	-393.7	65.5*	54.1*	-145.5
CCN(CC)CCCN(Cc1cc2cc3c(cc2[nH]c1=O)OCO3)C(=S)NCCCN(C)C	3.8	-0.7	3.1	11.9
CC[C@]1(C(=O)OC)[C@H]2C(=O)N(C)C(=O)[C@H]2[C@H]2CN=C(SCC3CC3)N21	11.6	-2.4	-2.0	7.0
Cc1ccc(S(=O)(=O)NCc2ccc(C(=O)N3CCN(c4ccc([N+](=O)[O-])cc4)CC3)cc2)cc1	-19.7	3.8	10.9*	0.5
Oc1ccc(Cl)cc1N=Cc1sc2ccccc2c1Cl	-24.5	4.9	2.9	-7.5
CSc1ccc(/C=C/C(=O)OCC(=O)c2ccc[nH]2)cc1	-4.7	1.3	13.1*	12.9
O=C(NC1CCCC1)C(c1ccccn1)N(C(=O)c1csnn1)c1ccc(F)cc1 (stereo not given)	-2.6	0.3	4.0	-11.9
CC(=O)c1cccc(NC(=O)c2cc(-c3ccc(F)cc3)on2)c1	2.6	-0.5	10.3*	6.7
CN(C)S(=O)(=O)c1ccc(C(=O)N2CCN=C2SCc2ccccc2)cc1	0.0	0.0	12.6*	-31.2
Cc1[nH]n(-c2ccccc2)c(=O)c1C=NCCc1ccccc1	11.9	-2.3	2.2	-0.6
Oc1cccc(Nc2c3ccccc3nc3ccccc23)c1	4.2	-0.8	2.2	-8.5
N#CC1C(=O)NC(c2ccccc2)=CC1c1ccccc1 (stereo not given)	69.0*	-13.8	-13.4	52.1*
O=C(Nc1ccc(-c2noc(COc3ccccc3Cl)n2)cc1)c1ccco1	-10.5	2.5	12.2*	-21.1
COc1cc(/C=C2\SC(=S)N(C(C(=O)O)c3ccccc3)C2=O)ccc1O (stereo not given)	16.8	-3.4	-6.7	19.8
O=C(C#Cc1ccccc1)Nc1ccc(F)cc1	15.3	-3.2	9.0*	-30.5
CC(C)(C)OC(=O)N1CCC[C@H]1C(=O)Nc1ccc(C#N)cc1	3.3	-0.7	9.6*	-37.1
COc1ccc(CN(C)C(=O)c2cccc(NC(=O)CC3SC(N4CCCCC4)=NC3=O)c2)c(OC)c1 (stereo not given)	-24.8	4.8	10.7*	-29.0

High-throughput results (PubChem BioAssay)
